Records with an inconclusive call do not appear. Entries that show only a call come without a potency. Active and inactive are the calls of the source. The call rests on the fitted dose curve; in most records, active means well fitted curve in the direction sought with a large enough effect; inconclusive means small, poorly fitted or top-dose-only effect, or another doubt; inactive means no such curve, though single readings can be large; an effect the other way counts as inactive or inconclusive.
Experiment: qHTS of pediatric cancer cell lines to identify multiple opportunities for drug repurposing: Primary screen for control Hh wild type fibroblast cells (AID 1347106); further: nearly all actives have a fitted effect of over 55% in size; further: potency means the concentration at half of the fitted maximal effect
Settings: Hh wild-type fibroblast viability, CellTiter-Glo luminescence, 48 h; series mostly up to 46 µM
How it was run: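 Viability after 48 h compound treatment at 37C, 500-1,000 cells/well, read as ATP luminescence with CellTiter-Glo. Primary screens used 11-point (MIPE, 0.78 nM-46 µM) or 8-point (NPC, 0.59 nM-46 µM) final concentrations; follow-up screens used 11-point dilutions.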

Compound	Potency
CN(CCOc1ccc(CC2SC(=O)NC2=O)cc1)c1ccccn1 (centres undefined)	inactive
O=C(O)c1ccc(-n2nc(-c3ccccc3O)nc2-c2ccccc2O)cc1	inactive
CNNCc1ccc(C(=O)NC(C)C)cc1	inactive
COc1cc(NCc2ccc3nc(N)nc(N)c3c2C)cc(OC)c1OC	inactive
COc1cc2nc(N3CCCN(C)CC3)nc(NC3CCN(Cc4ccccc4)CC3)c2cc1OC	16.6 µM (active)
O=C(NCC1CN(c2ccc(N3CCOCC3=O)cc2)C(=O)O1)c1ccc(Cl)s1 (centres undefined)	inactive
COc1cc2ncnc(Nc3cccc(Cl)c3)c2cc1OC	inactive

Experiment: qHTS of pediatric cancer cell lines to identify multiple opportunities for drug repurposing: Primary screen for Rh30 cells (AID 1347107); further: nearly all actives have a fitted effect of over 75% in size
Settings: Rh30 rhabdomyosarcoma viability, CellTiter-Glo luminescence, 48 h; series mostly up to 46 µM
How it was run: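 Cells (500-1,000/well) rested 5 h, then received compounds for 48 h; metabolically active cells were measured by CellTiter-Glo luminescence. Final concentrations spanned up to 46 µM (MIPE, 11-point) or 0.59 nM-46 µM (NPC, 8-point) in primary screens, 11-point in follow-ups.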

Compound	Potency
COC(=O)Nc1nc2ccc(C(=O)c3ccccc3)cc2[nH]1	inactive
O=c1oc2c(O)c(O)cc3c(=O)oc4c(O)c(O)cc1c4c23	inactive
OC(Cn1cncn1)(Cn1cncn1)c1ccc(F)cc1F	inactive
O=C(O)C1CCCN(CCC=C(c2ccccc2)c2ccccc2)C1 (centres undefined)	inactive
Nc1nc(N)c2nc(CNc3ccc(C(=O)NC(CCC(=O)O)C(=O)O)cc3)cnc2n1 (centres undefined)	inactive
COc1ccc2c(c1)c(CC(=O)OCC(=O)O)c(C)n2C(=O)c1ccc(Cl)cc1	inactive
O[C@@H](CNC[C@H](O)[C@H]1CCc2cc(F)ccc2O1)[C@@H]1CCc2cc(F)ccc2O1	inactive
CCC(C)(C)c1ccc(CC(C)CN2C[C@@H](C)O[C@@H](C)C2)cc1 (some centres undefined)	inactive
O=C(O)c1cc(=O)[nH]c(=O)[nH]1	inactive
CNC1CCCN(c2c(F)cc3c(=O)c(C(=O)O)cn(C4CC4)c3c2OC)C1 (centres undefined)	inactive
CN(C)CCc1c[nH]c2ccc(CS(=O)(=O)N3CCCC3)cc12	inactive
CN(CCOc1ccc(CC2SC(=O)NC2=O)cc1)c1ccccn1 (centres undefined)	inactive
O=C(O)c1ccc(-n2nc(-c3ccccc3O)nc2-c2ccccc2O)cc1	inactive

Experiment: qHTS of pediatric cancer cell lines to identify multiple opportunities for drug repurposing: Primary screen for Rh41 cells (AID 1347108); further: nearly all actives have a fitted effect of over 70% in size; further: potency means the concentration at half of the fitted maximal effect
Settings: Rh41 rhabdomyosarcoma viability, CellTiter-Glo luminescence, 48 h; series mostly up to 46 µM
How it was run: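 500-1,000 cells/well; 5 h pre-incubation 37 °C/5% CO2; compound pinned; 48 h; CellTiter-Glo, 15 min RT; luminescence. MIPE 11-pt from 0.78 nM, NPC 8-pt from 0.59 nM final. Bortezomib 2.3 µM final as positive control.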

Compound	Potency
O=C(O)c1cn(C2CC2)c2cc(N3CCNCC3)c(F)cc2c1=O	inactive
O=c1oc2c(O)c(O)cc3c(=O)oc4c(O)c(O)cc1c4c23	inactive
OC(Cn1cncn1)(Cn1cncn1)c1ccc(F)cc1F	inactive
Nc1nc(N)nc(-c2cc(Cl)ccc2Cl)n1	inactive
Nc1nc(N)c2nc(CNc3ccc(C(=O)NC(CCC(=O)O)C(=O)O)cc3)cnc2n1 (centres undefined)	inactive
Cc1ccc(S(=O)(=O)N[C@@H](Cc2ccccc2)C(=O)CCl)cc1	18.7 µM (active)
CN(Cc1cc(Br)cc(Br)c1N)C1CCCCC1	inactive
CCN1CCCC1CNC(=O)c1cc(S(N)(=O)=O)ccc1OC (centres undefined)	inactive
Cc1noc(NS(=O)(=O)c2ccc(N)cc2)c1C	inactive
Oc1c(Cl)cc(Cl)c2cccnc12	23.5 µM (active)
CN(CCOc1ccc(CC2SC(=O)NC2=O)cc1)c1ccccn1 (centres undefined)	inactive
CNNCc1ccc(C(=O)NC(C)C)cc1	inactive
COc1cc2nc(N3CCCN(C)CC3)nc(NC3CCN(Cc4ccccc4)CC3)c2cc1OC	18.7 µM (active)
O=C(NCC1CN(c2ccc(N3CCOCC3=O)cc2)C(=O)O1)c1ccc(Cl)s1 (centres undefined)	inactive

— PubChem BioAssay (NCATS)
